Source: PubChem BioAssay AID2314 (National Center for Advancing Translational Sciences (NCATS), 2010)
Where “and” joins values, the source holds several entries; their conditions need not be identical. Equal values may be shown once. About 37,000 (12%) of roughly 300,000 compounds were called active. Only a selection was taken, and actives are over-represented in it overall. Values without a mark were called inactive. No stated cut-off is given here; in the data, active means max response mostly above about 13% (no sharp cut-off); inactive means mostly below about 14%.

Test: Cycloheximide Counterscreen for Small Molecule Inhibitors of Shiga Toxin; further: read at 38.3 µM for the half of the compounds with a filed dose; 0% is about no effect
Conditions: cell reporter, cycloheximide protein synthesis inhibition counterscreen; stronger effect = higher value

SMILES | max response
CC1CCCN(S(=O)(=O)c2ccc(-c3ccc(=O)[nH]n3)o2)C1 (configuration not stated) | -2.93%
Cc1cc(C)c2nc3nc(C)cc(C)c3c(N)c2c1 | 15.1% (active)
O=C(NCCCN1CCOCC1)c1ccc(N2CCCC2)c([N+](=O)[O-])c1 | 1.3%
CC1CCCCC1NC(=O)CSc1nnc(-c2ccncc2)n1CCCN(C)C (configuration not stated) | -2.68%
CN(C)CCN(C(=O)C1CCCCC1)c1nc2cc3c(cc2s1)OCO3 | 15.2%
O=C(CNCCC1=CCCCC1)Nc1ccccc1N1CCCCCC1 | -4.26%
Cc1ccccc1N1CCN(Cc2nc(Cc3ccccc3F)no2)CC1 | -1.36%
CC(C)C[C@@H](COc1ccccc1)N1CCN(CC(C)C)CCC1=O | 12.1%
O=C(O)c1cc(S(=O)(=O)N(Cc2ccccc2)c2ccccc2)ccc1Cl | -0.844%
Clc1ccc(-c2nc3ccccn3c2CN2CCSCC2)cc1 | 12.2%
Cc1ccc(C(=O)CSc2ccccc2C(=O)O)cc1 | 20.8% (active)
COc1ccc(N(CC(=O)Nc2cc(OC)ccc2OC)S(=O)(=O)c2c(C)noc2C)cc1 | -6.58%
OC(COCCC12CC3CC(CC(C3)C1)C2)CN1CCCCC1 (configuration not stated) | -4.31%
OCc1ccc(OCCCOc2cccc3cccnc23)cc1 | 1.36%
Cc1ccc(C(=O)CNc2ccc(F)cc2)cc1 | 13.3% (active)
O=C(NCCNc1ccc([N+](=O)[O-])cc1Cl)c1ccccc1F | 12.9%
O=C(O)CSCC(=O)Nc1cccc(C(F)(F)F)c1 | -6.91%
O=C(CSCc1ccccc1)N1CCc2ccccc21 | 50.5% (active)
CCCn1c(NC(=O)C23CC4CC(CC(O)(C4)C2)C3)nc2ccccc21 | -2.34%
Cc1ccc(C)c(CN2CCC(CNC(=O)Nc3ccc(C)c(F)c3)CC2)c1 | 1.71%
Cc1ccccc1NC(=S)NNC(=O)c1cccc(Br)c1 | 17.3% (active)
CCCn1c(C)cc(C(=O)COC(=O)c2c(C)nn(-c3ccccc3)c2C)c1C | 32.3% (active)
CCOC(=O)C1(Cc2cccc(OC)c2)CCN(Cc2csc(C(C)=O)c2)CC1 | -2.31%

SMILES | max response
CN(Cc1cnccn1)C(=O)c1cc(COc2cccc(C(F)(F)F)c2)on1 | 37.1% (active)
Cc1ccc(-c2cc(=O)c3ccc(Cl)cc3[nH]2)cc1 | -0.873% and 14.9%
CCC(C)N1C(=S)SC(C)(C)C1N(O)C(=O)NC1CCCCC1 (configuration not stated) | -3%
Cc1ccc(C(=O)Nc2sc(Cc3ccc4c(c3)OCO4)c(C)c2C(N)=O)cc1 | -4.2%
Cc1ccc(NC(=O)CNCc2ccccn2)cc1S(=O)(=O)N(C)C | 19.5%
CC1CCN(C(=S)c2cccc([N+](=O)[O-])c2)CC1 | -0.525%
CC(=NCC1CCCO1)c1c(O)n(-c2ccccc2)c(=O)[nH]c1=O (configuration not stated) | 4.02%
O=C(NCCc1ccccc1)C1CCN(S(=O)(=O)c2ccc(Br)s2)CC1 | 11.9% (active)
Cc1cc(=O)oc2c(C)c(OC(C)C(=O)NC3CCN(Cc4ccccc4)CC3)ccc12 (configuration not stated) | -2.67%
Cc1cc(C)c2c3c(sc2n1)C(c1ccccc1)C(C#N)=C(N)O3 (configuration not stated) | -1.32%
CN(Cc1ccccc1)CC(O)COc1ccc(CNCc2cc3ccccc3s2)cc1 (configuration not stated) | -1.23%
COc1ccc(OC)c(S(=O)(=O)n2c([N+](=O)[O-])cnc2C)c1 | 1.29%
O=C(CCc1ccc(S(=O)(=O)NC2CCCCC2)cc1)NCc1ccccc1 | -1.16%
C=CCN(c1ccccc1C(=O)NCC(=O)OCC)S(=O)(=O)c1ccc(C)cc1 | -3.9%
O=C(COc1ccc([N+](=O)[O-])cc1)Nc1ccc(N2CCCC2)cc1 | -1.27%
CCCC(=O)Nc1nc2ccc(NC(=O)c3c(F)c(F)c(OC)c(F)c3F)cc2s1 | -1.72%
Cc1ccc(NC(=S)N(CCCN2CCCC2)Cc2cccn2Cc2ccc(Cl)cc2)cc1 | -7.32%
O=c1[nH]c(CCl)nc2cc(-c3ccc(Cl)cc3)sc12 | 3.01%
Cc1ccc(NC(=O)COC(=O)C2C3CC4OC(=O)C2C4C3)cc1Cl (configuration not stated) | 6.04%
COc1ccc2c(c1OC)C(=O)OC2c1c(O)nc(SC)n(-c2ccccc2)c1=O (configuration not stated) | -1.46%
COc1ccc(-n2cnc3cc(NCc4ccco4)ccc32)cc1 | 20.3%
CCCn1nc(C(=O)Nc2ccc3nc(C)sc3c2)c2ccccc2c1=O | 2.94%
COc1ccc(-c2nn(C)c(=O)c3ccccc23)cc1CNC(=O)C1CCCCC1 | -2.76%

SMILES | max response
Cc1ccc(OCCCCc2c(C)n[nH]c2C)cc1 | 7.68%
COc1ccc(CNc2ccc3c(c2)CCC3)cc1OC | 28.7% (active)
O=C(Nc1ccc(S(=O)(=O)N2CCOCC2)cc1)c1ccc2ncsc2c1 | 43.1% (active)
Cc1ccc(NC(=O)c2cccs2)cc1S(=O)(=O)N(C)C | 17.7% (active)
CC1CCN(C(=O)Cn2nnnc2CN2CCOCC2)CC1 | -2.13%
O=C(Nc1ccc(-c2ccc3nncn3n2)cc1)C1CCCCC1 | 16% (active)
NC(=O)N1CCc2ccccc21 | -6.54%
Cc1cc(C(=O)N/N=C/c2ccccn2)c2ccccc2n1 | -8.99%
CC(Sc1nc2c([nH]c3ccccc32)c(=O)n1C)c1ccccc1 (configuration not stated) | -7.36%
COc1ccc(-c2noc(CSc3ccc(C)cc3)n2)cc1 | 10.3%
COc1ccc(-c2nc(SCC(=O)N3CCCC3)n[nH]2)cc1 | -1.17%
COc1ccc(/C=C(/NC(=O)c2ccccc2)C(=O)Nc2cccc(C(=O)O)c2)cc1 | -3.46%
COC(=O)C(C)C1Sc2ccccc2NC1=O (configuration not stated) | -1.04%
O=C(NNC(=O)c1csc(-c2cccnc2)n1)Nc1ccc(Cl)cc1 | 1.7%
CC(C)CCN(C(=O)c1csnn1)C(C(=O)NC1CCCC1)c1ccccc1 (configuration not stated) | -2.45%
CCSc1nsc(NC(=O)Nc2ccccc2OC)n1 | 29.3% (active)
COc1ccc(CC(=O)c2ccc(O)cc2O)cc1OC | 12.9% (active)
O=C1OCCN1C(=O)[C@H]1[C@H](c2ccc(F)cc2)C(c2ccccc2)=NN1c1ccc(Br)cc1 | 5.32%
COc1cccc(N(C(=O)C2COc3ccccc3O2)C(C(=O)NC2CCCCC2)c2ccc(O)cc2)c1 (configuration not stated) | 8.69%
CCOc1cc(C(=S)N2CCOCC2)ccc1O | -1.42%
N#CCC(=O)NC1CCC(CC2CCC(NC(=O)CC#N)CC2)CC1 (configuration not stated) | -6.39%
Cc1cccc(N(C)C(=O)c2cc3c(=O)[nH]c4ccc(C)cc4c3s2)c1 | -2.49%
CC(C)c1nc(SCC(=O)Nc2cccc(C(=O)O)c2)c2c3c(sc2n1)CCCC3 | 2.36%

SMILES | max response
O=C(/C=C/c1ccc(F)cc1)NC(=S)NNC(=O)c1cccnc1 | -1.85%
Cn1ncc(N2CCN(S(=O)(=O)c3ccc(Br)cc3)CC2)c(Cl)c1=O | -6.65%
FC(F)(F)Oc1ccc(NC(=S)NCc2ccccc2)cc1 | 1.72%
Nc1cccc(-c2cc(-c3ccccc3)nc(-c3cccc(N)c3)n2)c1 | -5.19%
CCCCn1c(SCC(=O)N2CCOCC2)nc2c1c(=O)n(C)c(=O)n2C | -6.86%
O=C(Nc1nnc(-c2ccc(Cl)cc2)o1)c1ccccc1Br | 14.7%
O=C(CNC(=O)c1ccc(Br)o1)Nc1ccccc1 | -2.14%
Cc1cccc(C(=O)NC(=S)N(C)C2CCCCC2)c1 | 61% (active)
Nc1[nH][nH]c(=O)c1N=Nc1ccc2c(c1)OCO2 | 37.1% (active)
COc1cccc(C2Nc3cccc4cccc(c34)N2)c1 | 1.12%
O=C(Cn1cc(C(=O)c2cccs2)c2ccccc21)NCc1cccs1 | 39% (active)
Cc1nc(-c2ccc(Cl)cc2)sc1C(=O)NN | 0.842%
Cc1ccc(C)c(N2CCN(C(=O)CCCn3c(=O)c4cccn4c4cccnc43)CC2)c1 | -1.51%
CCCOc1ccc2c3c(c(=O)oc2c1OCCC)CCC3 | -3.41%
O=c1c2ccccc2nnn1CSc1nnnn1-c1ccccc1 | 67.5% (active)
Cc1cc2occ(CC(=O)NNC(=O)c3ccccc3F)c2cc1C | -1.94%
Cc1cc(C(=O)COc2ccccc2[N+](=O)[O-])c(C)n1-c1cccc(S(=O)(=O)N2CCOCC2)c1 | 0.979%
COc1ccc(-c2nnc(NC(=O)CS(=O)(=O)c3ccc(Cl)cc3)o2)c(OC)c1 | 13.7%
CCC(C)[C@H](NC(=O)N1CCn2c1nc1ccccc12)C(=O)NCc1ccc(OC)cc1 (some centres not stated) | 7.87%
CC1(C)C2CC=C(/C=N/NC(=O)c3ccc(Cl)cc3)C1C2 (configuration not stated) | 10.5%
O=C(O)CCCN1C(=O)C2C3c4ccccc4C(c4ccccc43)[C@@H]2C1=O (some centres not stated) | -1.2%
CC(NC(=S)NC1CCCCC1)C(c1ccccc1)N1CCOCC1 (configuration not stated) | 0.505%
O=C(c1n[nH]c2c1CCC2)N1CCCC(Nc2cccc(F)c2)C1 (configuration not stated) | 10.7%
